Data on 14 compounds can be found in PubChem BioAssay (NCI).

Some test systems named below: T-47D breast; BT-549 breast; MDA-MB-435 melanoma; SW-620 colon; MCF7 breast; HCT-116 colon; HCC-2998 colon; KM12 colon.
Test in all cases: NCI-60 one-dose screen, 48 h (100 = growth as untreated, 0 = no growth, -100 = all killed)
Conditions in all cases: 10 µM

SMILES strings stand for the structures. The panel holds about 83,000 compounds, 20% with a hit somewhere; the sample as a whole holds those more often.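 Note: values are percent growth. 100 is the growth of untreated cells, values between 100 and 0 indicate rising inhibition; between -100 and 0 indicates cell death.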 Unmarked numbers belong to inactive results. Activity calls are given as the source filed them. Rule for the calls: active = growth percent below 10; inactive = the rest.

Consider `Cc1cc(=O)n2nnc3cc(C(F)(F)F)ccc3n12`, for which the growth in the test with T-47D breast is 116%; in the test with BT-549 breast, 127%; in the test on MDA-MB-435 melanoma, 99.4%; in the test with SW-620 colon it was 118%; in the test with MCF7 breast it was 120%; in the test on HCT-116 colon, 103%. Further, the growth in the test on HCC-2998 colon is 104%; in the test with KM12 colon it was 105%.

Consider `COc1ccc2c(c1)C(=O)/C(=C/c1ncc([N+](=O)[O-])n1C)O2`, for which the growth in the test on T-47D breast was 92%; in the test on BT-549 breast it was -18.7% (active); in the test with MDA-MB-435 melanoma, -63.2% (active); in the test on SW-620 colon it was -41% (active); in the test with MCF7 breast, 5.2% (active); in the test with HCT-116 colon, -10.7% (active). The growth in the test on HCC-2998 colon is -64.1% (active); with KM12 colon it was -36.3% (active).

Regarding `O=C1/C=C/[C@@H](O)[C@@H]2C[C@@H](O)C[C@H]2/C=C/CCC[C@@H](C(F)(F)F)O1`, the growth with T-47D breast is 82.3%; in the test on BT-549 breast it was 123%; in the test on MDA-MB-435 melanoma, 93.5%; in the test with SW-620 colon it was 93.9%; in the test with MCF7 breast, 67.1%; with HCT-116 colon it was 109%. The values for the growth in the test with HCC-2998 colon and in the test on KM12 colon were 107% and 99.3%, respectively.

For the compound `COc1ccc(-c2cc(-c3ccc(Cl)cc3)nc(SCCCC(=O)NO)n2)cc1`, the growth was 8.24% (active) with T-47D breast; 26.1% in the test on BT-549 breast; 18.1% with MDA-MB-435 melanoma; 14.2% with SW-620 colon; 0.343% (active) in the test with MCF7 breast; 8.41% (active) in the test on HCT-116 colon. Also, the growth in the test with HCC-2998 colon is -10% (active); with KM12 colon, 18%.

Turning to `CCOC(=O)c1sc2ncnc(Nc3ccc4c(cnn4C(=O)Nc4ccc(C)c(Cl)c4)c3)c2c1C`, the growth was 101% with T-47D breast; 102% with BT-549 breast; 100% with MDA-MB-435 melanoma; 102% in the test with SW-620 colon; 87.8% in the test on MCF7 breast; 88.9% in the test on HCT-116 colon. Further, the growth in the test on HCC-2998 colon was 94.1%; in the test on KM12 colon, 95.4%.

As to `O=C(CN(C1CCCCC1)C1CCCCC1)Nc1ccc(S(=O)(=O)c2ccc(NC(=O)CN(C3CCCCC3)C3CCCCC3)cc2)cc1`, the growth is -38.1% (active) in the test on T-47D breast; -85.3% (active) with BT-549 breast; -39.5% (active) with MDA-MB-435 melanoma; -48.4% (active) in the test with SW-620 colon; -40.7% (active) in the test with MCF7 breast; -86.3% (active) with HCT-116 colon. Also, the values for the growth in the test with HCC-2998 colon and with KM12 colon were -37.4% (active) and -28.6% (active), respectively.

For the compound `Cc1ccc(Cl)cc1NC(=O)CCl`, the growth was 77.6% in the test with T-47D breast; 57.2% in the test with BT-549 breast; 83.1% in the test with MDA-MB-435 melanoma; 73.7% in the test with SW-620 colon; 67.8% in the test with MCF7 breast; 62.9% with HCT-116 colon. For the same compound, the growth with HCC-2998 colon is 114%; in the test on KM12 colon it was 96.1%.

Regarding `CN1CCN(CCC(=O)Nc2cccc(-n3cc(-c4ccncc4)c(-c4ccc(Cl)c(O)c4)n3)c2)CC1`, the growth is 62.9% in the test with T-47D breast; 56.5% with BT-549 breast; -37.9% (active) in the test with MDA-MB-435 melanoma; 20.9% in the test on SW-620 colon; 13.9% with MCF7 breast; 19.1% with HCT-116 colon. The figures for the growth in the test on HCC-2998 colon and with KM12 colon were 82.2% and 31.2%, respectively.

As for `CCOC(=O)CC(S(=O)(=O)c1ccccc1)S(=O)(=O)c1ccccc1`, the growth was 88.1% in the test on T-47D breast; 110% in the test on BT-549 breast; 107% in the test with MDA-MB-435 melanoma; 8.23% (active) with SW-620 colon; 101% in the test on MCF7 breast; 102% in the test on HCT-116 colon. Moreover, the growth in the test on HCC-2998 colon was 109%; in the test on KM12 colon, 97.1%.

Regarding `O=C(O)Cc1ccc(O)c(O)c1`, the growth in the test with T-47D breast is 83.2%; with BT-549 breast, 88.3%; in the test on MDA-MB-435 melanoma, 103%; in the test on SW-620 colon, 103%; in the test on MCF7 breast, 91%; in the test on HCT-116 colon, 105%. In addition, the values for the growth with HCC-2998 colon and with KM12 colon were 92.2% and 98.6%, respectively.

With `CN1CCc2c(sc3nc4n(-c5ccc(Cl)cc5)cnn4c(=O)c23)C1`, the growth with T-47D breast was 91.8%; in the test on BT-549 breast, 93.4%; in the test with MDA-MB-435 melanoma, 102%; with SW-620 colon, 110%; in the test with MCF7 breast, 70.6%; with HCT-116 colon, 98%. Moreover, the growth with HCC-2998 colon is 104%; in the test on KM12 colon, 103%.

`CCOC(=O)c1cc(C(=O)c2ccc(Cl)cc2)n2ccc(-c3cc[n+](CC(=O)c4ccc(OC)cc4)cc3)cc12`: the growth with T-47D breast was 83.4%; in the test with BT-549 breast, 82.1%; in the test with MDA-MB-435 melanoma, 75.5%; in the test on SW-620 colon it was -29.5% (active); in the test on MCF7 breast it was 1.28% (active); in the test on HCT-116 colon, 5.5% (active). Also, the growth was 100% in the test with HCC-2998 colon and 64.4% with KM12 colon.

For `COc1ccc(-c2cc(-c3ccccc3)nc(SCCCC(=O)NO)n2)cc1`, the growth is -1.07% (active) with T-47D breast; 19.6% in the test with BT-549 breast; -3.03% (active) in the test on MDA-MB-435 melanoma; 2.34% (active) in the test on SW-620 colon; -5.14% (active) in the test with MCF7 breast; 3.36% (active) in the test with HCT-116 colon. For the same compound, the growth in the test on HCC-2998 colon was -16.6% (active); in the test with KM12 colon it was 17.3%.

`CN(C)CCOc1ccc(-c2nc3sccn3c2-c2ccnc(S(C)(=O)=O)n2)cc1`: the growth with T-47D breast was 110%; in the test with BT-549 breast, 118%; with MDA-MB-435 melanoma, 107%; with SW-620 colon, 104%; in the test on MCF7 breast it was 90.2%; in the test with HCT-116 colon it was 98.1%. Also, the values for the growth in the test with HCC-2998 colon and with KM12 colon were 111% and 113%, respectively.
